Assays:
Settings in all cases: concentration: 1 μM, replicates: in singlicate; n = 1
MAP4K3 = tested on: MAP4K3
MAP4K4 = tested on: MAP4K4
MAP4K5 = tested on: MAP4K5
MAPKAPK2 = tested on: MAPKAPK2
MAPKAPK5 = tested on: MAPKAPK5
MARK1 = tested on: MARK1
MARK2 = tested on: MARK2
MARK3 = tested on: MARK3
MARK4 = tested on: MARK4
MAST1 = tested on: MAST1
MEK1 = tested on: T1, MEK1
T1 construct: gene MAP2K1

MEK2 = tested on: T2, MEK2
T2 construct: gene MAP2K2

MEK3 = tested on: T3, MEK3
T3 construct: gene MAP2K3

MEK4 = tested on: T4, MEK4
T4 construct: gene MAP2K4

MEK5 = tested on: T5, MEK5
T5 construct: gene MAP2K5

MEK6 = tested on: T6, MEK6
T6 construct: gene MAP2K6

MELK = tested on: MELK
MERTK = tested on: MERTK
MET = tested on: MET
MINK = tested on: T7, MINK
T7 construct: gene MINK1
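Note: KINOMEscan kinase panel screen.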

SMILES | %Inh (MAP4K3) | %Inh (MAP4K4) | %Inh (MAP4K5) | %Inh (MAPKAPK2) | %Inh (MAPKAPK5) | %Inh (MARK1) | %Inh (MARK2) | %Inh (MARK3) | %Inh (MARK4) | %Inh (MAST1) | %Inh (MEK1) | %Inh (MEK2) | %Inh (MEK3) | %Inh (MEK4) | %Inh (MEK5) | %Inh (MEK6) | %Inh (MELK) | %Inh (MERTK) | %Inh (MET) | %Inh (MINK)
NS(=O)(=O)c1cccc(-c2ccc3nccc(-c4cccc(S(N)(=O)=O)c4)c3c2)c1 [GW867253] | 0% | 0% | 0% | 0% | 0% | 7% | 0% | 0% | 25% | 47% | 23% | 30% | 38% | 15% | 41% | 7% | 0% | 14% | 0% | 27%
CSc1ccc(-c2cc3ncnc(SCC(=O)O)c3s2)cc1 | 0% | 0% | 0% | 1% | 0% | 0% | 18% | 6% | 0% | 15% | 0% | 0% | 2% | 0% | 1% | 0% | 10% | 0% | 3% | 8%
NCC(NC(=O)c1cc(-c2cn[nH]c2)c(-c2ccnc3[nH]ccc23)s1)c1ccccc1.O=C(O)C(F)(F)F.O=C(O)C(F)(F)F (stereo not shown) [GSK1325775] | 6% | 31% | 25% | 0% | 0% | 0% | 25% | 0% | 0% | 0% | 0% | 11% | 82% | 35% | 80% | 24% | 38% | 0% | 0% | 59%
O=C1Cc2cc(Nc3nc(NCc4cccc(S(=O)(=O)C(F)(F)F)c4)ncc3C(F)(F)F)ccc2N1 | 13% | 0% | 0% | 4% | 30% | 5% | 0% | 19% | 6% | 0% | 0% | 0% | 15% | 30% | 0% | 14% | 0% | 0% | 0% | 0%
COc1cc(Nc2nccc(N3CCC(NC(=O)c4cccc(NC(C)=O)c4)C3)n2)cc(OC)c1OC (stereo not shown) [GSK1379754] | 2% | 23% | 10% | 0% | 0% | 0% | 0% | 0% | 15% | 0% | 0% | 0% | 7% | 17% | 93.5% | 0% | 19% | 30% | 21% | 27%
Cc1c(Cn2c(C)nn3c(=O)cc(N4CCOC(C)C4)nc23)cccc1C(F)(F)F (stereo not shown) [GSK2344444] | 0% | 18% | 16% | 1% | 0% | 0% | 0% | 0% | 0% | 0% | 0% | 0% | 0% | 17% | 49% | 0% | 0% | 10% | 0% | 0%
COC(=O)Nc1nc2cc(Oc3ccc(NC(=O)Nc4cc(F)ccc4F)cc3)ccc2[nH]1.Cl [GW701424] | 0% | 0% | 0% | 13% | 0% | 0% | 0% | 3% | 0% | 5% | 0% | 0% | 0% | 15% | 12% | 0% | 10% | 90.8% | 40% | 5%
N#Cc1ccc(-c2cc(-c3c[nH]nc3-c3ccccn3)ccn2)cc1 [GW693028] | 0% | 46% | 0% | 4% | 0% | 0% | 0% | 0% | 0% | 26% | 0% | 0% | 0% | 1% | 13% | 0% | 0% | 15% | 0% | 76%
Fc1ccc(-c2ncn(CCCN3CCOCC3)c2-c2ccccn2)cc1 [SB-211742] | 0% | 2% | 0% | 0% | 0% | 0% | 0% | 30% | 24% | 18% | 6% | 31% | 0% | 0% | 0% | 0% | 18% | 0% | 13% | 0%
COCCNC(=O)c1ccc(-c2cc(C(=O)NC3CC3)cc(F)c2C)cc1 [GW868318] | 14% | 3% | 6% | 8% | 5% | 27% | 0% | 25% | 9% | 68% | 25% | 32% | 29% | 34% | 53% | 0% | 0% | 0% | 0% | 23%
CNc1ncnc2[nH]ncc12 [SKF-18355] | 0% | 0% | 0% | 0% | 0% | 23% | 14% | 35% | 59% | 70% | 13% | 40% | 31% | 18% | 55% | 10% | 0% | 0% | 0% | 18%
Cn1cc(-c2ccc3c(c2)CCN3C(=O)Cc2ccccc2Cl)c2c(N)ncnc21 [GSK2608885] | 70% | 58% | 96.3% | 0% | 3% | 16% | 0% | 46% | 19% | 0% | 70% | 90.6% | 3% | 17% | 99.7% | 47% | 0% | 93.2% | 88% | 8%
CCCCCc1nc2c(N)ncnc2n1CCCCC [SKF-97255] | 2% | 0% | 0% | 0% | 0% | 24% | 0% | 20% | 31% | 25% | 15% | 28% | 34% | 18% | 32% | 15% | 0% | 17% | 0% | 0%
Cc1cccc(Cn2ccn3c(=O)cc(N4CCOCC4)nc23)c1 [GSK2297542] | 0% | 4% | 0% | 14% | 0% | 7% | 11% | 0% | 10% | 0% | 0% | 0% | 0% | 23% | 14% | 5% | 8% | 24% | 23% | 7%
Cc1cccc(-c2nc(-c3ccc(S(C)(=O)=O)cc3)sc2-c2ccncc2)c1 | 0% | 30% | 0% | 1% | 0% | 34% | 0% | 0% | 31% | 31% | 2% | 1% | 0% | 27% | 12% | 14% | 5% | 12% | 10% | 16%
CC(C)Oc1ccc2c(-c3ccnc(Nc4ccc(N5CCN(C)CC5)cc4)n3)cnn2n1 [GW696155] | 52% | 1% | 0% | 0% | 0% | 50% | 72% | 77% | 59% | 8% | 25% | 43% | 43% | 50% | 82% | 53% | 71% | 10% | 0% | 65%
Cc1c2ccc(N(C)c3ccnc(Nc4cccc(S(N)(=O)=O)c4)n3)cc2nn1Cc1ccccc1.Cl.Cl [GW787226] | 70% | 33% | 87% | 0% | 0% | 18% | 0% | 49% | 36% | 0% | 12% | 34% | 29% | 75% | 98.4% | 23% | 16% | 70% | 60% | 54%
Cc1cccc(-c2nc(Nc3ccc4ncsc4c3)c3ccccc3n2)n1 [GW867588] | 9% | 3% | 4% | 0% | 0% | 6% | 0% | 0% | 9% | 21% | 2% | 3% | 3% | 0% | 12% | 0% | 5% | 0% | 0% | 0%
NS(=O)(=O)c1cccc(-c2ccc3ncc(N4CCOCC4)nc3c2)c1 [GSK1535721] | 0% | 0% | 0% | 7% | 0% | 0% | 11% | 0% | 0% | 0% | 11% | 0% | 0% | 23% | 16% | 4% | 17% | 9% | 0% | 27%
c1ccc(-c2cc(-c3c[nH]nc3-c3ccccn3)ccn2)cc1 [GW576604] | 0% | 22% | 0% | 6% | 0% | 0% | 0% | 0% | 0% | 13% | 0% | 0% | 0% | 16% | 41% | 0% | 1% | 0% | 13% | 71%

Reference: PMC5540273 (PLoS ONE, 2017)
